Consider 26 compounds from PubChem BioAssay AID2732 (Emory University Molecular Libraries Screening Center, 2010).

The campaign covered roughly 220,000 compounds. About 8,200 (3.7%) were called active. What follows is part of a selection rich in actives, with near analogues and random picks from the rest. Unmarked numbers belong to inactive results.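 The calls were made as follows: active = compounds that reduced the stress-induced luciferase reporter signal by more than about 70% of percent inhibition (limit read from the data); inactive = the rest.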

The nature of this assay: blockers of ER-stress CHOP reporter expression – cell-based, unfolded protein response, luciferase reporter, primary screen (AID 2732).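 Also: 0% = tunicamycin plus vehicle and 100% = wells without tunicamycin.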 The note with it: CHO-K1 CHOP-promoter luciferase, tunicamycin-induced, 15-18 h; at 10 µM; hits give high values. In general terms: A reporter such as luciferase makes a cellular process visible.
For `COC(=O)c1sc(C(F)(F)F)c(-c2ccccc2)c1S(=O)(=O)N(C)C`, the inhibition was 21.3%.

As to `O=C(CSc1nnc(-c2ccccn2)n1-c1ccccc1)Nc1ccc2c(c1)OCO2`, the inhibition is 14.5%. For `CC1(C)COC(c2cccn2Cc2ccccc2Cl)=N1` the value was 71.8% (active). The figure for `Cc1cc(C)n(CC(C)NCc2c(C(=O)N3CCOCC3)nc3c(C)cccn23)n1` (stereo unspecified) is 11.3%; for `O=C(Cc1ccccc1)NNC1CC(=O)N(c2ccc(Br)cc2)C1=O` (stereo unspecified) it is 17%.

Consider `COC(=O)c1ccc(C2C(Oc3ccccc3C)C(=O)N2CCc2ccc(OC)c(OC)c2)cc1` (stereo unspecified), for which the inhibition is 18.6%. For `O=C(NCc1cccnc1)C(=O)Nc1nc(-c2ccccc2)cs1` the value was 16.9%. For `COC(=O)c1cc(NC(=O)c2cc(C(C)(C)C)nn2Cc2cccc(C)c2)ccc1N1CCOCC1`, the inhibition is 42.8%.

As for `O=C(O)c1ccc(/C=N/Nc2nc(N3CCCCC3)nc(N3CCCCC3)n2)cc1`, the inhibition is 5.9%.

As for `N=c1n(Cc2ccc(Cl)cc2)c2ccccc2n1CC(O)c1ccco1` (stereo unspecified), the inhibition was 86.2% (active). For `CCOC(=O)Cn1c2c(c(-c3ccccc3OC)cc1=O)CCCC2`, the inhibition was 77.2% (active).

For the compound `Cc1ccc(S(=O)(=O)/N=C(/Nc2ccc3[nH]c(=O)[nH]c3c2)c2ccccc2)cc1`, the inhibition is -16.7%. For `CCN1/C(=C/c2ccc3ccc(C)cc3[n+]2CC)Sc2ccccc21` the value was 73% (active). For `CCOc1ccc(S(=O)(=O)n2ccnc2)c2ccccc12` the value was 4.14%. As to `Cn1nnnc1SCc1cc(=O)[nH]c2ccccc12`, the inhibition is 6.42%. Consider `O=C1C(Cc2ccc(O)cc2)NC(=S)N1Cc1ccccc1` (stereo unspecified), for which the inhibition was -7.09%. For `CCO[C@@H]1OC(C(=O)NC2CC2)=C[C@H](C)[C@H]1CCCO` the value was 0.64%; for `O=C(Nc1ccc(F)cc1)c1cc2c(s1)CCCC2`, 10.4%. For `O=C(Nc1nc2ccc([N+](=O)[O-])cc2s1)c1ccncc1` the value was -12.2%. For `CCc1ccc(Nc2ncc3c(n2)CC(c2ccco2)CC3=O)cc1` (stereo unspecified) the value was 78.5% (active). As for `COc1ccc(COCC(O)CN2CCC(C(N)=O)CC2)cc1` (stereo unspecified), the inhibition is -5.79%. As for `COc1ccc(CCNC(=O)c2ccco2)cc1`, the inhibition was 14.1%. `CCOC(=O)c1cnc(SCc2nc(N)nc(Nc3ccc(OC)cc3)n2)nc1N`: the inhibition is 27.6%. For `CCOC(=O)c1cn[nH]c1NC(=S)Nc1ccccc1` the value was -6.82%; for `COc1ccc(-c2csc(Nc3ccc(O)cc3)n2)cc1`, 18.9%. `Cc1ccc(S(=O)(=O)NCCSc2ccccc2)cc1[N+](=O)[O-]`: the inhibition is 33.3%.

For orientation: inhibition means the relative decrease from the control value, in per cent.
